Compound activity as filed in PubChem.
GPR151 activ: activators of human GPR151, primary screen, cell-based, PathHunter beta-arrestin, luminescence | G-protein coupled receptor 151 (Homo sapiens), Q8TDV0 | PathHunter beta-arrestin GPR151 cells | activation, % at 11.2 µM | hit rate 1% among 650,000; in the data active = activation above about 4.9%;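 note: 0% = median of compound wells and 100% = cells with positive control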
MITF primary: MITF inhibitors, primary screen, biochemical, AlphaScreen, human | AlphaScreen MITF homodimerization, bead proximity signal | inhibition, % at 2.6 µM | hit rate 0.91% among 650,000 | AID 1259374, 2018; in the data active = inhibition above about 50%;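 note: 0% = vehicle wells with protein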
Target sequence (O75030 whole entry, looked up): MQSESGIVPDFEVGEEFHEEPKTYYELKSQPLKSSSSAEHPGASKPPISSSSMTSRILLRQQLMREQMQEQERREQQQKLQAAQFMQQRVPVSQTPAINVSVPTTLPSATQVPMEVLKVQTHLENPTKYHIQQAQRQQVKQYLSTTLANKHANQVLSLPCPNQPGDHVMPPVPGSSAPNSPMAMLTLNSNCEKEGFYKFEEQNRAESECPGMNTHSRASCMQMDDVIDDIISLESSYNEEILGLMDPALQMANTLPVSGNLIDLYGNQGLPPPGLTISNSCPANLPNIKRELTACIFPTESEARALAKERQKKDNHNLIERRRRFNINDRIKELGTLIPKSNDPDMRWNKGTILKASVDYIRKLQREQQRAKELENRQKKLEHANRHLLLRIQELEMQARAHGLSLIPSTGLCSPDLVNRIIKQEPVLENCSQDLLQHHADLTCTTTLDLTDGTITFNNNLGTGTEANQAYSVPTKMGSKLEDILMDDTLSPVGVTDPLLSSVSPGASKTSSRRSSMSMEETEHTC
TEAD-YAP block: TEAD-YAP interaction inhibition, primary screen, TEAD-YAP interaction inhibitor project, luminescence, HEK-TIYL cells. TEAD-Gal4/YAP UAS-luciferase luminescence. inhibition, % at 9.12 µM. hit rate 1.4% among 640,000; in the data active = inhibition above about 32%;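 note: 0% = median of test compound wells and 100% = reference inhibitor wells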
FBW7 act: FBW7 E3 ligase activators, primary screen, biochemical, AlphaScreen, human | AlphaScreen FBW7–phospho-cyclin E peptide binding, activator screen | normalized activity (activation), % at 26.1 µM | hit rate 0.13% among 650,000 | AID 1259310, 2017; in the data active = normalized activity above about 1.9%;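 note: purified mutant Fbw7 with reduced substrate affinity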
MITF confirm: MITF inhibitors, retest of hits, confirmation, biochemical, AlphaScreen, triplicate. shares compounds with MITF primary. AlphaScreen MITF homodimerization, biotin/His-MITF beads. inhibition, % at 2.6 µM. hit rate 16% among 4,700;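 active = inhibition above a cutoff derived from the DMSO control wells, cut at about 28% in these data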;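 note: 0% = MITF dimer wells with DMSO only; inhibitors lower the bead chemiluminescence by keeping MITF from dimerizing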
AS interf DR: AlphaScreen optical interference compounds, dose response, counter-screen, biochemical, HTS. hit rate 6% among 480. IC50, µM. AID 1259373, 2018. shares compounds with MITF primary. AlphaScreen optical interference counterscreen, cell-free; call rule not given here
AlphaScreen intf2: AlphaScreen optical interference compounds, counter-screen for MITF inhibitor project, biochemical, triplicate | LysRS AlphaScreen counterscreen, signal interference | shares compounds with MITF primary | inhibition, % at 2.6 µM | hit rate 7.6% among 4,700;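 active = inhibition above a cutoff derived from the DMSO control wells, cut at about 30% in these data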
An asterisk follows results filed as active; / = not tested or not shown. Rows were chosen to be rich in hits. Some 3.5% of all compounds tested hit in one or more screens of this group.

SMILES	GPR151 activ	MITF primary	TEAD-YAP block	FBW7 act	MITF confirm	AlphaScreen intf2	others
COC(=O)CN(C)S(=O)(=O)c1ccc([N+](=O)[O-])cc1	4	-5	-3	0	/	/
CCCCNCCCOc1ccc(OCC)cc1	0	51*	7	0	7	6
COc1ccc(C)cc1NC1CCCCC1	2	77*	-5	0	9	17
c1ccc(Oc2cccc(CN3CCN(Cc4ccccn4)CC3)c2)cc1	-1	75*	2	0	-5	5
CCC(C)N1CCN(CC2CC=CCC2)CC1 (configuration not stated)	0	62*	-1	0	17	17
COC(=O)C1=C(C)NC(=S)NC1c1ccc(OCC(=O)N2CCOCC2)c(OC)c1 (configuration not stated)	0	-1	2	0	/	/
O=C(/C=C/c1ccc(-c2cccc(C(F)(F)F)c2)o1)c1ccco1	3	78*	-11	0	70*	29	AS interf DR=>6.6
Cc1cc(C(C)(C)C)ccc1OCCOCCN(C)C	2	72*	12	0	-2	-7
COCCC(=O)NC(C)c1nnc2n1CCN(Cc1ccc(C)cc1C)CC2 (configuration not stated)	0	-5	9	0	/	/
Cc1ccc(OCCCCN2CCNCC2)c(Br)c1	3	56*	-18	0	21	20
CCOC(=O)c1ccc(NC(=O)CCN2C(=O)c3ccccc3C2=O)cc1	-1	8	1	0	/	/
CS(=O)(=O)N(CCc1ccccc1)CC(=O)NCCC1=CCCCC1	2	0	8	0	/	/
O=C(Nc1ccc(Cl)cc1)c1nn2cccnc2c1Cl	0	5	-66	0	/	/
COc1cc(CN2CCN(C3CCCC(C)C3)CC2)cc(OC)c1O (configuration not stated)	0	74*	6	0	9	26
Cc1occc1C(=O)N/N=C/C=C/c1ccco1	0	80*	-60	0	44*	-17	AS interf DR=>6.5
O=C(Nc1ccccn1)c1ccc(Cl)cc1Cl	-1	-6	-35	1	/	/
COc1ccc(CN2CCC(C(=O)NC(C)C)CC2)c(OC)c1OC	1	71*	-10	0	-13	-5
COc1cccc(CN(CCCN)C(=O)Nc2ccc(-c3cn[nH]c3)cc2)c1	0	18	12	0	/	/
CCOC(=O)CNC(=O)CSc1nnc2[nH]c(=O)cc(C)n12	-1	-5	4	0	/	/
COc1cc(C(=O)/C=C/Nc2ccccc2C)cc(OC)c1OC	2	1	-29	0	/	/
O=C(CCCCC(=O)Nc1ccc(F)cc1)Nc1ccc(F)cc1	-1	56*	11	1	2	1
COc1cc(Nc2nc3ncnc(NCCN4CCOCC4)c3[nH]2)cc(OC)c1OC	1	2	6	0	/	/
O=C(CNCCCN1CCOCC1)Nc1ccc(N2CCCC2)cc1	0	54*	-5	0	4	19
COc1ccc(/C=C(\C#N)C(=O)Oc2ccc([N+](=O)[O-])c3cccnc23)cc1	-1	54*	12	-2	51*	99*
O=[N+]([O-])c1ccc(C2NN=C(Cc3ccccc3)S2)cc1 (configuration not stated)	-1	-7	-43	0	/	/
SMILES	GPR151 activ	MITF primary	TEAD-YAP block	FBW7 act	MITF confirm	AlphaScreen intf2	others
O=C(Nc1ccc2c(c1)OCO2)N1CCN(C2CCCCC2)CC1	-1	-1	-16	0	/	/
N#C/C(=C(/O)COC(=O)c1cc2c(s1)CCC2)c1nc2ccccc2[nH]1	-1	87*	10	0	82*	3	AS interf DR=>7.1
CC(C)N(C)CCOC(=O)/C=C/c1ccco1	-1	59*	-2	-1	62*	7	AS interf DR=>6.5
Fc1ccc(N2CCN(Cc3cccnc3)CC2)cc1	1	37	11	0	/	/
CCOC(=O)N1CCN(S(=O)(=O)c2ccc(C(=O)Nc3nc(-c4ccc(OC)cc4OC)cs3)cc2)CC1	2	-4	3	0	/	/
COc1cc(CN2CCN(Cc3ccccc3C)CC2)cc(OC)c1	-1	80*	-3	0	2	10
Cc1cc(C)cc(N2C(=O)CS(=O)(=O)C2c2cccc(Br)c2)c1 (configuration not stated)	0	-2	8	0	/	/
O=C(CN1CCN(CC(=O)c2ccco2)CC1)Nc1ccc2c(c1)OCCO2	-1	69*	0	-1	10	17
CC1CCCCN1C(=O)CSc1nnc(-c2ccc3c(c2)OCO3)o1 (configuration not stated)	3	3	-3	0	/	/
CCOC(=O)c1sc(NC(=O)/C=C/c2cccs2)cc1C	4	2	-75	0	/	/
CC(C)CCNC(=O)CSc1nc(Nc2ccc3c(c2)OCO3)c2ccccc2n1	0	1	10	1	/	/
CC1(C)CC(=O)C(/C=N/Nc2n[nH]c(=O)[nH]c2=O)=C(O)C1	-1	95*	-15	-1	34*	98*
Cc1cnc(Cl)nc1NCCc1ccc(O)cc1	1	-2	0	0	/	/
CCOC(=O)c1sc(NC(=O)CCSc2nnc3ccccn23)c(C(=O)OCC)c1C	-1	18	-6	1	/	/
COc1ccc(-c2n[nH]c(=S)n2-c2cc(OC)ccc2OC)cc1	1	2	7	0	/	/
Cc1cc(F)c(F)cc1C(=O)N1CCN(c2cc(N3CCCCC3)c(F)cc2[N+](=O)[O-])CC1	-1	7	7	0	/	/
O=C(Nc1nnc(-c2ccco2)o1)c1ccc([N+](=O)[O-])o1	-1	55*	15	0	8	15
COc1ccc(OC)c(C2NC(=O)NC(C)=C2C(=O)Nc2ccccc2)c1 (configuration not stated)	0	4	-2	0	/	/
O=C(c1ccncc1)N1C2C=CC(C2)C1(C(F)(F)F)C(F)(F)F (configuration not stated)	0	68*	0	0	59*	-6	AS interf DR=>6.5
O=C(CNCc1ccc2c(c1)OCO2)Nc1ccccc1F	0	64*	1	0	4	16
O=C(NC(c1ccccc1)c1ccccc1)N1CCC(Cn2cnc3ccccc32)CC1	0	56*	3	0	5	12
O=C(COC(=O)c1ccc2c(c1)C(=O)N(C1CCCCC1)C2=O)c1ccc(Br)cc1	1	-8	2	0	/	/
Cc1cc2ncn(Cc3noc(-c4ccco4)n3)c2cc1C	1	55*	-19	0	33*	-5	AS interf DR=>6.5
CC1(C)CC(=O)C2=C(C1)NC(=O)CC2c1ccc(C(C)(C)C)cc1 (configuration not stated)	0	70*	8	0	-5	-1
CC(C)c1ccc(C(O)Cc2nc3ccccc3n2C)cc1 (configuration not stated)	1	-1	-9	-1	/	/
